# T cruzi growth-1 = T. cruzi intracellular proliferation inhibitors, primary screen, cell-based, beta-gal Tulahuen parasites, NIH3T3 host, luminescence | T. cruzi beta-gal in NIH3T3, GalScreen luminescence, 90 h | inhibition, % at 8.34 µM | actives 5.9% (n = 77,000);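 active = mean inhibition above about 93%, with at least 55% of replicates each passing it, limit read from the data, passing the limit was not always enough; inconclusive = only one of those two conditions holds; inactive = neither condition holds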
# Pf Dd2 growth = P. falciparum Dd2 growth inhibitors, primary screen, SYBR Green fluorescence, single dose replicates; activity change, % at 10 µM; 72 h; hits give low values; actives 2.3% (n = 94,000); in the data active = activity change below about -80%; inconclusive = no clear call, values can overlap the other calls
# C diff growth = C. difficile growth inhibitors, primary screen, HTS | Clostridium difficile clinical isolate growth, OD600, 24 h; hits give low values | growth activity, negative = inhibition, % at 16 µg/mL (by protocol) | actives 0.25% (n = 86,000);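 active = mean growth activity at or below -80% and every replicate also at or below -80%; inconclusive = mean at or below -80% but some replicate above -80%; inactive = mean growth activity above -80%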;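 also: 0% = DMSO wells and -100% = levofloxacin 16 µg/mL wells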
# T cruzi growth-2 = T. cruzi intracellular proliferation inhibitors, confirmation, cell-based, NIH3T3 host, beta-gal parasite, luminescence, cherry-pick; inhibition, % at 8.35 µM; T. cruzi beta-gal in NIH3T3, GalScreen luminescence, 90 h; actives 72% (n = 5,600); shares compounds with T cruzi growth-1;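 active = mean replicate inhibition above about 95% and at least 55% of replicates individually reaching it, limit read from the data; inconclusive = only one of the two criteria is met; inactive = neither criterion is met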
# T cruzi growth-3 = inhibitors of intracellular T. cruzi replication, confirmation, NIH3T3 host cells, beta-gal parasites, cherry-pick, set 2. shares compounds with T cruzi growth-1. T. cruzi beta-gal in NIH3T3, GalScreen luminescence, 90 h. inhibition, % at 2.09 µM. actives 21% (n = 5,600). AID 651740, 2012;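 active = mean inhibition above about 95%, with at least 55% of replicates also reaching it, limit read from the data; inconclusive = meets just one of the two conditions; inactive = meets neither condition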;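 also: plate controls were neutral control median for no effect and positive control median for full effect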
# NIH3T3 tox = cytotoxicity in mouse NIH/3T3 fibroblasts, confirmation, cytotoxicity control for T. cruzi proliferation inhibitor project, cell-based, cherry-pick, single point | shares compounds with T cruzi growth-1 | NIH/3T3 viability, CellTiter-Glo ATP luminescence, 90 h | cytotoxicity (signal decrease), % at 8.35 µM | actives 14% (n = 5,600);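 active = mean signal decrease across replicates above about 35% based on untreated-well scatter, with enough replicates individually passing, limit read from the data; inconclusive = no rule stated though some were filed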;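 also: 0% = median of neutral control wells and 100% = median of positive control wells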
# 3T3 cytotox 2 = NIH/3T3 fibroblast cytotoxicity, confirmation, cytotoxicity control, cell-based, cherry-pick, single point, set 2; actives 56% (n = 5,600); inhibition, % at 24.9 µM; NIH/3T3 viability, CellTiter-Glo ATP luminescence, 90 h; shares compounds with T cruzi growth-1;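 active = mean loss of cell viability signal at or above a set limit, and enough replicates individually reaching it; inconclusive = meets only the mean limit or only the replicate share; inactive = meets neither condition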;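 also: 0% = median of neutral control wells and 100% = median of positive control wells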
# * hit, by the source's call; ? = inconclusive; · = no result shown; + = active, no number. Compounds with a hit are over-represented: about 6.7% of the library has one in this group of screens.
SMILES,T cruzi growth-1,Pf Dd2 growth,C diff growth,T cruzi growth-2,T cruzi growth-3,NIH3T3 tox,3T3 cytotox 2
O=C(c1ccccc1F)N1CC[C@@H]2[C@H]1c1cc(-c3ccccc3)ccc1N[C@@H]2CO,93,42,-5,·,·,·,·
C[C@H]1CCCCO[C@@H](CN(C)CC2CCCCC2)[C@@H](C)CN([C@@H](C)CO)C(=O)c2cc(NC(=O)Nc3ccc(F)cc3)ccc2O1,125*,-85*,0,101*,120*,60*,103*
C[C@@H]1CN([C@H](C)CO)C(=O)c2cccc(NS(=O)(=O)c3cn(C)cn3)c2O[C@@H]1CN(C)C(=O)Nc1ccc(C(F)(F)F)cc1,-84,-9,-2,·,·,·,·
CC(C)CNC(=O)[C@@]1(C)c2ccccc2C(=O)N(Cc2ccccc2)[C@H]1c1ccc(CO)cc1,·,·,-4,·,·,·,·
C[C@H](NC(=O)N(C)C[C@H]1OCc2ccccc2-c2ccccc2C(=O)N([C@H](C)CO)C[C@H]1C)c1ccccc1,26,15,-2,·,·,·,·
CN(C)C(=O)c1cccc(-c2ccccc2[C@H]2[C@@H](C#N)N(C(=O)C3CCCCC3)[C@H]2CO)c1,·,-15,-10,·,·,·,·
C[C@H](CO)N1C[C@H](C)[C@@H](CN(C)S(=O)(=O)c2ccc(Cl)cc2)Oc2ccc(NC(=O)Nc3cccc4ccccc34)cc2C1=O,·,-77,-3,·,·,·,·
C[C@@H]1CN([C@@H](C)CO)C(=O)c2cccc(NS(=O)(=O)c3cccs3)c2O[C@H]1CN(C)S(=O)(=O)c1cn(C)cn1,-21,-1,·,·,·,·,·
CC(=O)N1CCCCN2[C@H](CO)[C@H](c3ccc(-c4ccncc4)cc3)[C@H]2C1,30,38,-8,·,·,·,·
CN(C)C(=O)c1ccc(-c2ccc(C3[C@H]4CNC[C@@H]3N4C(=O)Nc3cccc(Cl)c3)cc2)cc1 (stereo partly specified),·,37,-3,·,·,·,·
Cc1cc(C(=O)Nc2cccc3c2O[C@H](CN(C)S(C)(=O)=O)[C@@H](C)CN([C@@H](C)CO)C3=O)n(C)n1,10,12,1,·,·,·,·
Cc1noc(C)c1S(=O)(=O)N(C)C[C@H]1OCCCC[C@@H](C)Oc2ccc(NC(=O)NC3CCCCC3)cc2C(=O)N([C@@H](C)CO)C[C@@H]1C,48,-67,4,·,·,·,·
O=C(N[C@@H]1CC[C@H](CCn2cc(C3(O)CCCC3)nn2)O[C@H]1CO)C1CCCC1,·,8,0,·,·,·,·
C[C@H]1CN([C@@H](C)CO)C(=O)c2cccc(NS(=O)(=O)c3ccc(Cl)cc3)c2O[C@@H]1CN(C)Cc1ccc(C(=O)Nc2ccccc2N)cc1,·,-67,3,·,·,·,·
CN(C)CC(=O)N1[C@@H]2c3ccc(-c4cccnc4)c(=O)n3C[C@H]1[C@H](CO)[C@H]2C(=O)NC1CCCC1,·,12,-3,·,·,·,·
C[C@@H]1CN([C@H](C)CO)S(=O)(=O)c2ccc(-c3ccc(F)cc3)cc2O[C@H]1CN(C)C(=O)Nc1ccccc1F,55,-55,12,·,·,·,·
CC(C)CC#Cc1ccc2c(c1)O[C@@H](CN(C)C(=O)Cc1ccncc1)[C@@H](C)CN([C@@H](C)CO)S2(=O)=O,?,?,8,103*,72,12,75*
COc1cccc(C#Cc2ccc([C@H]3[C@@H](CO)N4C(=O)CN(C(=O)c5ccncc5)C[C@H]34)cc2)c1,·,-9,2,·,·,·,·
CN(C)C(=O)[C@H]1[C@H](CO)[C@H]2Cn3c(ccc(C4=CCCCC4)c3=O)[C@H]2N1Cc1ccccn1,+,·,3,29,24,10,18
C[C@H]1CCCCO[C@H](CN(C)S(=O)(=O)c2cccs2)[C@@H](C)CN([C@@H](C)CO)C(=O)c2cc(NC(=O)Nc3ccc(C(F)(F)F)cc3)ccc2O1,99*,-71,8,105*,109*,-22,-2
C[C@@H]1CN([C@@H](C)CO)S(=O)(=O)c2ccc(-c3ccncc3)cc2O[C@@H]1CN(C)C(=O)Nc1ccc(C(F)(F)F)cc1,?,-9,-3,108*,85,23,67*
CS(=O)(=O)N1CCCCN2[C@H](C1)[C@@H](c1ccc(C#Cc3ccccn3)cc1)[C@@H]2CO,104*,18,-6,112*,45,6,1
Cc1ccccc1-c1ccc2c(c1)O[C@@H](CN(C)Cc1ccncc1)[C@@H](C)CN([C@@H](C)CO)S2(=O)=O,90,-61,2,·,·,·,·
C[C@@H]1CN([C@@H](C)CO)C(=O)c2cccc(NC(=O)C3CC3)c2O[C@@H]1CN(C)S(=O)(=O)c1ccc(Cl)cc1,36,-18,-1,·,·,·,·
C[C@H](CO)N1C[C@H](C)[C@@H](CN(C)Cc2cncnc2)Oc2cc(-c3ccncc3)ccc2S1(=O)=O,101*,13,1,104*,?,23,41*
SMILES,T cruzi growth-1,Pf Dd2 growth,C diff growth,T cruzi growth-2,T cruzi growth-3,NIH3T3 tox,3T3 cytotox 2
O=C(Cc1ccncc1)N[C@@H]1CC[C@@H](CCn2cc(-c3ccccc3F)nn2)O[C@@H]1CO,-18,4,·,·,·,·,·
C[C@H]1CN([C@@H](C)CO)C(=O)c2cc(-c3cccnc3)cnc2O[C@@H]1CN(C)Cc1ccc(Oc2ccccc2)cc1,?,-52,-5,107*,78,12,104*
CCS(=O)(=O)Nc1ccc2c(c1)C(=O)N(C)C[C@@H](OC)[C@H](C)CN(C(=O)c1ccc3c(c1)OCO3)[C@H](C)CO2,8,16,·,·,·,·,·
COc1ccccc1S(=O)(=O)N(C)C[C@H]1Oc2cc(C#CCC3CCCC3)ccc2S(=O)(=O)N([C@H](C)CO)C[C@H]1C,127*,-67,9,87,110*,10,20
CO[C@@H]1CN(C)C(=O)c2ccc(NC(=O)C3CCCCC3)cc2OC[C@@H](C)N(C(=O)c2ccccc2)C[C@@H]1C,32,-36,·,·,·,·,·
COCC(=O)N1CC(=O)N2[C@@H](CO)[C@H](c3ccc(C#CC4CC4)cc3)[C@@H]2C1,·,-13,8,·,·,·,·
O=C(C1CC1)N1C[C@@H]2N[C@H](C1)C2c1ccc(/C=C/c2ccccc2)cc1 (stereo partly specified),·,1,-7,·,·,·,·
Cc1ccc(S(=O)(=O)Nc2cccc3c2O[C@@H](CN(C)Cc2ccc(C(F)(F)F)cc2)[C@@H](C)CN([C@@H](C)CO)C3=O)cc1,61,-23,18,·,·,·,·
COc1ccccc1NC(=O)N1CCCCN2[C@H](CO)[C@H](c3ccc(-c4ccccc4)cc3)[C@@H]2C1,111*,7,-4,105*,93,18,32*
